# Results from ChEMBL document CHEMBL1961873, “Compounds: GSK PKIS; Assays: Nanosyn kinase panel” (2012).
# Key:
# [1] = molecular target: Protein kinase C gamma type (Homo sapiens) (UniProt P05129); conditions: at 1 µM;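 further: each value is an averaged percent inhibition of the enzyme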
# [2] = molecular target: T1, Protein kinase C iota type (Homo sapiens) (UniProt P41743); conditions: at 0.1 µM
# T1 sequence (whole entry): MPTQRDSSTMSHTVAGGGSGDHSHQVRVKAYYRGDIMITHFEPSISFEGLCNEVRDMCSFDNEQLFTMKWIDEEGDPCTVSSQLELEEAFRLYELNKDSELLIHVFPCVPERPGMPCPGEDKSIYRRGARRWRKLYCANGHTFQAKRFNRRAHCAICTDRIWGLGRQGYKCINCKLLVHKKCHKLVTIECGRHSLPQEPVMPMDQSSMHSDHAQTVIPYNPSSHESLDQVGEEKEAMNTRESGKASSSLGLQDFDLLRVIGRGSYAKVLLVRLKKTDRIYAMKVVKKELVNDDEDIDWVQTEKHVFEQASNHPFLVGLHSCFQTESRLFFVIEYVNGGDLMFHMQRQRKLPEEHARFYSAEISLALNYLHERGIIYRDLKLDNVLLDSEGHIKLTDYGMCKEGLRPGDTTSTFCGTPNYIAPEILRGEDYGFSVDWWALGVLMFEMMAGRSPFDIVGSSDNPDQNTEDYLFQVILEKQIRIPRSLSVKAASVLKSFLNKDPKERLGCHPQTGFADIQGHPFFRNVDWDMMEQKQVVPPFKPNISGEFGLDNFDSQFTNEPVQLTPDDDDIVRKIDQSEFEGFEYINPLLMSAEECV
# [3] = molecular target: T1, Protein kinase C iota type (Homo sapiens); conditions: at 1 µM
# [4] = molecular target: Protein kinase C theta type (Homo sapiens) (UniProt Q04759); conditions: at 0.1 µM
# [5] = molecular target: Protein kinase C theta type (Homo sapiens) (UniProt Q04759); conditions: at 1 µM
# [6] = molecular target: Protein kinase C beta type (Homo sapiens) (UniProt P05771); conditions: at 0.1 µM
# [7] = molecular target: Protein kinase C beta type (Homo sapiens) (UniProt P05771); conditions: at 1 µM
# [8] = molecular target: T2, Serine/threonine-protein kinase D1 (Homo sapiens) (UniProt Q15139); conditions: at 0.1 µM
# T2 sequence (whole entry): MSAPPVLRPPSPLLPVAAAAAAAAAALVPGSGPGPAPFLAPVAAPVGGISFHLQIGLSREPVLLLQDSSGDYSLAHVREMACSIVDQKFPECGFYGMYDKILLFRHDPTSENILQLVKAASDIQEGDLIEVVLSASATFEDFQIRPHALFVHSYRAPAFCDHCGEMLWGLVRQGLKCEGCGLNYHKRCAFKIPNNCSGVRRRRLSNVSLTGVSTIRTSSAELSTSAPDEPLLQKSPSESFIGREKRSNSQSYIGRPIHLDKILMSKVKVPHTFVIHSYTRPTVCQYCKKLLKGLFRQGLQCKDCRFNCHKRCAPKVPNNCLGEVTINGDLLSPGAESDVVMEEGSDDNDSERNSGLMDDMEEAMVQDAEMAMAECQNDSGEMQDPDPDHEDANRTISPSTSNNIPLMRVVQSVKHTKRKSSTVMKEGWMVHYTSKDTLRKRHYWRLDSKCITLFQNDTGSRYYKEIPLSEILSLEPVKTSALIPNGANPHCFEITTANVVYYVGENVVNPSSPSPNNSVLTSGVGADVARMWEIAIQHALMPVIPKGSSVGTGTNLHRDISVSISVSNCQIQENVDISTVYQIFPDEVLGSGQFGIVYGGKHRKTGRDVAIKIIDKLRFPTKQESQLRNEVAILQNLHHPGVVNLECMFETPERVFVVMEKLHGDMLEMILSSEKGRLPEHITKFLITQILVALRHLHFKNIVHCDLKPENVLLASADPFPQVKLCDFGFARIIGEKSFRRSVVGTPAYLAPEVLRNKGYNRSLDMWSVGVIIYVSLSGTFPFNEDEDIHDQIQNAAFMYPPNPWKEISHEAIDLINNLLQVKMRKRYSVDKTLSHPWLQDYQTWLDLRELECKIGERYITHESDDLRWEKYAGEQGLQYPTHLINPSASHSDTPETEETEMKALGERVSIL
# [9] = molecular target: T2, Serine/threonine-protein kinase D1 (Homo sapiens); conditions: at 1 µM
# [10] = molecular target: T3, Serine/threonine-protein kinase D2 (Homo sapiens) (UniProt Q9BZL6); conditions: at 0.1 µM;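 further: reported percent inhibition values are means, part of the GSK PKIS kinase panel screen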
# T3 sequence (whole entry): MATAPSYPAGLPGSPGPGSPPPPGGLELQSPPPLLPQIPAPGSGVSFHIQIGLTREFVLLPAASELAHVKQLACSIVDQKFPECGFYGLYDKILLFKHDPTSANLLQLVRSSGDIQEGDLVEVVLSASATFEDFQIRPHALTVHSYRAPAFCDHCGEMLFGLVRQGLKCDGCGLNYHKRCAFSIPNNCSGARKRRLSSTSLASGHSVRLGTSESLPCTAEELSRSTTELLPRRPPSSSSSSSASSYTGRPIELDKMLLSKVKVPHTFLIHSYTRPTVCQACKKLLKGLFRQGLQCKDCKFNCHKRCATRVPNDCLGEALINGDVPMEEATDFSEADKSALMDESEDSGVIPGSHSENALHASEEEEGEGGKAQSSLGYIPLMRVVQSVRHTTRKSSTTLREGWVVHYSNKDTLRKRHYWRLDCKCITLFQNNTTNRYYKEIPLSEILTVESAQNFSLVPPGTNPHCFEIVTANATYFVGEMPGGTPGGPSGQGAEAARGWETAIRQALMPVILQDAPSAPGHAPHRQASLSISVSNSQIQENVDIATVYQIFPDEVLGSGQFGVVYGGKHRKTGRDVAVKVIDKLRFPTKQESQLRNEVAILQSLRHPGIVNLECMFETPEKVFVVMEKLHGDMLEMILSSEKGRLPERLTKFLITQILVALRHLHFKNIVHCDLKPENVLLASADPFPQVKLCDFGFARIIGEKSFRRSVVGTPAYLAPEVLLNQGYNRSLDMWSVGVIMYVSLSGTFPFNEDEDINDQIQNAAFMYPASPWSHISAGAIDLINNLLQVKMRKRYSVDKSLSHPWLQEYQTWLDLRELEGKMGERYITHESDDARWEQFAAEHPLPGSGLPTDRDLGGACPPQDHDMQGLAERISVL
# Chain of Protein kinase C beta type (Homo sapiens) (P05771 2-671 limits assumed): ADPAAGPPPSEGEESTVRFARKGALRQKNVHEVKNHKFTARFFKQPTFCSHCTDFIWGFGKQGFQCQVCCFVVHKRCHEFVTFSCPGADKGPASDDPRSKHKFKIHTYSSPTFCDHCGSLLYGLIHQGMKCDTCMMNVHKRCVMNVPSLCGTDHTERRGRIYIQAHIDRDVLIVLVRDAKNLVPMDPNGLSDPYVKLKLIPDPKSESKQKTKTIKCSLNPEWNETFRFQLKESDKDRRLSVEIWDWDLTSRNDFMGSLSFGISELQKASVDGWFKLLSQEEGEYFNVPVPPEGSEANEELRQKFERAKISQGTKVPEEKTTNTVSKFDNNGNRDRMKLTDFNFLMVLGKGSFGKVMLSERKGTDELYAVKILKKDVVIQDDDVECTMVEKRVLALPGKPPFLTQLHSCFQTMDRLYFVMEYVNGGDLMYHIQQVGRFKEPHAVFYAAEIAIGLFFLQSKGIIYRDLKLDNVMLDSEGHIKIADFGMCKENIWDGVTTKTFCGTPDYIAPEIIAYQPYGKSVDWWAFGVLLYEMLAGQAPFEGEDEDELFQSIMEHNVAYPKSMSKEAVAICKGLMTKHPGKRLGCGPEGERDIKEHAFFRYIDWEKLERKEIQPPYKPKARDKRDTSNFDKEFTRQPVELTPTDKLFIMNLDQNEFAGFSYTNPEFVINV
# Chain of Protein kinase C theta type (Homo sapiens) (Q04759 whole entry, looked up): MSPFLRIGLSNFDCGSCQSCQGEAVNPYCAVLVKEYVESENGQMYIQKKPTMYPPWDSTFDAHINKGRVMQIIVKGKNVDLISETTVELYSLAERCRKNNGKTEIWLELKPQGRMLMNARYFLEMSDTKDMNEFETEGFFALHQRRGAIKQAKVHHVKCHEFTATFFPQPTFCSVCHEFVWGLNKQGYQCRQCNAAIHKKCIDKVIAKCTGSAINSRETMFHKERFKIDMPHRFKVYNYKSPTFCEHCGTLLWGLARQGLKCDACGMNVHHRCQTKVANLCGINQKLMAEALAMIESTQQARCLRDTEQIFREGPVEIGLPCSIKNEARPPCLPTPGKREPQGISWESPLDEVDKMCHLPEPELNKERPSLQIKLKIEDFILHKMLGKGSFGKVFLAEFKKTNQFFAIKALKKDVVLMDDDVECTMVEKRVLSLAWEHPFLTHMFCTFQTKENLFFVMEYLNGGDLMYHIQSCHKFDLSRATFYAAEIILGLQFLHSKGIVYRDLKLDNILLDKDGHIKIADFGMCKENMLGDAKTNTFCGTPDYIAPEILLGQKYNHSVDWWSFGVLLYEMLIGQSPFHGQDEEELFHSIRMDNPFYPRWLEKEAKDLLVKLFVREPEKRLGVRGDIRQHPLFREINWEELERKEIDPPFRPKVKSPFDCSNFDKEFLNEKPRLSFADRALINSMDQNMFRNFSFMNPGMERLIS
Structure (SMILES),inhibition [1] [%],inhibition [2] [%],inhibition [3] [%],inhibition [4] [%],inhibition [5] [%],inhibition [6] [%],inhibition [7] [%],inhibition [8] [%],inhibition [9] [%],inhibition [10] [%]
Nc1nc(-c2ccc(F)cc2)c(-c2ccc3ncccc3n2)s1,4.5,2.17,1.59,1.69,3.74,1.11,3.48,8,45,8.22
N#Cc1c(NC(=O)c2ccc(F)cc2)sc2c1CCCC2,0.62,-0.52,-1.26,0.53,-0.01,1.04,0.69,1.57,2.87,3.3
Cc1cccc2c1NC(=O)/C2=N\Nc1ccc(S(N)(=O)=O)cc1,-2.77,1.18,2.53,0.85,0.4,2.86,0.46,2.89,4.31,2.72
[O-][S+]1CCN(Cc2ccc(-c3ccc4ncnc(Nc5ccc(OCc6cccc(F)c6)c(Cl)c5)c4c3)o2)CC1,1.04,3.42,2.26,2.17,2.74,2.05,2.51,5.58,10.6,4.6
CNC(=O)c1cccc(C#Cc2cncnc2Nc2ccc(OCc3cccc(F)c3)c(Cl)c2)c1,-1.09,0.26,-0.26,0.09,1.85,-3.35,-0.69,0.59,-0.61,-0.57
COc1cc(Nc2nccc(Nc3ccc4c(C)n[nH]c4c3)n2)cc(OC)c1OC,5.39,1.08,3.92,1.17,-0.29,2.72,6.67,2.61,2.11,1.03
Fc1cccc(COc2ccc(Nc3ncnc4sc(-c5ccco5)cc34)cc2Cl)c1,1.6,2.45,2.35,2,2.39,1,1.15,5.24,6.44,4.13
O=C(O[C@H]1CN[C@H](C#Cc2cc3ncnc(Nc4ccc(Cc5ccccc5)cc4)c3s2)C1)N1CCOCC1,3.28,2.08,2.38,1.84,2.2,2.68,4.05,2.54,3.43,3.17
CCc1nn2ncccc2c1-c1ccnc(NC2CC2)n1,4.3,0.47,0.64,0.97,1.63,1.1,3.32,2.35,4.56,2.36
COc1cccc(-c2c[nH]c3c(N/N=C/c4ccncc4)ncnc23)c1,7.65,4.1,20.3,0.91,0.99,1.66,5.79,1.3,6.07,1.26
CCn1cc(-c2ccnc3[nH]ccc23)c(-c2cccc(NC(=O)Nc3ccc(OCc4ccccc4)cc3)c2)n1,2.68,-0.3,0.28,0.93,1.88,0.47,1.93,2.3,5.37,18.8
COc1ccc(-c2nn3ncccc3c2-c2ccnc(Nc3ccc4c(c3)OCCO4)n2)cc1,3.96,-0.29,0.67,0.69,2.58,1.22,7.32,3.21,6.6,2.69
CCn1c(-c2nonc2N)nc2ccccc21,4.67,1.65,6.6,1.58,6.38,0.96,7.2,2.23,5.47,2.41
CC(C)COC(=O)c1ccc2c(c1)/C(=C/Nc1ccc(S(N)(=O)=O)cc1)C(=O)N2,9.06,-0.44,1.73,2.36,7.78,3.37,6.47,4.18,56,4.41
COc1ccc(-c2oc3ncnc(N)c3c2-c2ccc(NC(=O)Nc3cc(C(F)(F)F)ccc3F)cc2)cc1,6.08,3.51,0.63,3.51,5.06,1.71,4.49,2.73,3.09,3.37
N#Cc1c(NC(=O)CN2CCOCC2)sc2c1CCCC2,4.29,1.29,0.6,3.07,3.7,1.49,2.84,3.69,6.16,3.86
Fc1ccc(-c2nn3ncccc3c2-c2ccnc(Nc3ccc4c(c3)OCCO4)n2)cc1,7.86,0.67,3.27,1.22,3.8,3.86,20.1,4.89,36.5,8.87

Structure (SMILES),inhibition [1] [%],inhibition [2] [%],inhibition [3] [%],inhibition [4] [%],inhibition [5] [%],inhibition [6] [%],inhibition [7] [%],inhibition [8] [%],inhibition [9] [%],inhibition [10] [%]
COc1ccc(-c2cc(-c3c[nH]nc3-c3ccccn3)ccn2)cc1,1.71,1.68,0.87,2.82,5.05,0.62,1.96,8.14,37.8,9.14
COc1cccc(-n2ncc3c(N/N=C/c4ccc(F)cc4)ncnc32)c1,2.6,1.87,1.45,2.53,4.19,2.56,0.22,3.64,4.89,3.35
Cc1cccc(Nc2ncc(-c3ccccc3)o2)c1,7.25,1.43,2.2,4.9,6.83,2.39,7.38,3.07,5.44,3.21
CC1=C(C(=O)Nc2cc(Cl)c3[nH]ncc3c2)C(c2ccc(C(F)(F)F)cc2)CC(=O)N1 (stereo not given),3.46,1.43,1.11,5.67,28.3,1.98,2.19,2.79,6.51,3.43
COc1ccc2c(-c3ccnc(Nc4cccc(OC(F)(F)F)c4)n3)cnn2n1,1.65,2.36,1.45,2.59,4.8,1.08,5.19,3.42,6.19,3.92
COc1cc(N2CCN(C(C)C)CC2)ccc1Nc1nc(Nc2ccc(F)cc2C(N)=O)c2cc[nH]c2n1,15.7,-0.5,0.42,2.56,4.69,1.59,5.72,61.7,84.3,59.9
NS(=O)(=O)c1ccc(Nc2ncc(-c3ccccc3)o2)cc1,2.49,2.01,1.3,1.68,3.14,0.96,2.07,3.47,6.2,2.92
CC(C)(CO)CNC(=O)c1ccc2c(c1)/C(=N/Nc1ccc(S(N)(=O)=O)cc1)C(=O)N2,3.43,-0.53,-0.82,0.56,0.9,0.36,1.12,0.49,13.9,0.9
CCCN1CCC(c2ccc(Nc3nc(Nc4cc(F)ccc4C(N)=O)c4cc[nH]c4n3)c(OC)c2)CC1,29.8,0.78,1.12,2.2,8.87,1.54,6.05,21.5,73.8,18
CNC(=O)c1cc(-c2ccc(F)cc2)cc(-c2ccc(S(=O)(=O)N3CCCC3)cc2)c1N,2.53,1.11,1.04,0.84,1.4,-0.56,1.04,3.87,4.98,2.4
COc1ccc2[nH]c3c4[nH]c5ccc(OC)cc5c4c4c(c3c2c1)C(=O)NC4=O,11.7,0.72,0.15,4.69,20.9,3.68,12.9,5.02,27,8.15
COC(=O)c1sc(-n2cnc3cc(OC)c(OC)cc32)cc1OCc1ccccc1C(F)(F)F,2.66,0.97,2.66,1.11,0.41,0.96,1.08,3.64,5.12,4.89
Fc1ccc(-c2nn3ccccc3c2-c2ccncc2)cc1,2.4,0.48,3.99,0.74,2.07,1.95,10.9,1.78,6.49,1.93
CNC(=O)c1cncc(/C=C/c2ccccc2Cl)c1,3.18,1.77,0.56,1.22,3.14,2.46,1.4,1.19,-1.46,-1
COc1ccc(CNC(=O)c2ccc(-c3cc(-c4nnc(C)o4)ccc3C)cc2)cc1,2.05,2.77,0.76,2.86,5.52,2.73,3.61,2.89,-0.42,0.8
Clc1ccc(-c2nn3ncccc3c2-c2ccnc(Nc3ccccc3)n2)cc1,-1.39,0.23,0.46,0.91,-0.72,-0.06,3.99,1.65,2.76,1.23
COc1ccc(-c2cc3c(N)ncnc3o2)cc1,8.58,-0.83,-1.03,-1.21,-1.64,0.45,1.65,-1,-1.28,-0.34
